From the antibiotic and cytotoxicity screens of Wong et al. (2023) come the findings set out here.

Among all 39,000 compounds or so, about 1,500 (3.8%) were called active. Shown is part of a subset that was picked to be rich in actives.

This experiment concerns HSkMC (human skeletal muscle cells). Nature of the experiment: cytotoxicity call (relative viability < 0.9). The following applies: 10 µM.
Consider `Cc1noc(C)c1NC(=O)Nc1ccc2c(c1)CC(=O)N([C@@H](C)CO)C[C@H](C)[C@H](CN(C)C(=O)Nc1ccc(C(F)(F)F)cc1)O2`, for which the cytotoxicity call is “inactive”.

As to `O=C(C[C@@H]1C[C@H]2c3cc(NC(=O)Nc4ccccc4F)ccc3O[C@H]2[C@H](CO)O1)NCc1ccc(Oc2ccccc2)cc1`, the cytotoxicity call was “inactive”.

Regarding `CO[C@@H]1CN(C)C(=O)c2ccc(NS(C)(=O)=O)cc2OC[C@@H](C)N(S(=O)(=O)CC(F)(F)F)C[C@H]1C`, the cytotoxicity call is “inactive”.

As to `CCc1cccc(NC(=O)O[C@H]2[C@H](OC(=O)Nc3ccccc3-c3ccccc3)[C@H](OC(=O)Nc3ccccc3-c3ccccc3)[C@@H](OC)O[C@@H]2CO)c1`, the cytotoxicity call was “inactive”.

Take `C[C@H]1CN([C@@H](C)CO)C(=O)Cc2cc(NC(=O)Cc3ccccc3)ccc2O[C@@H]1CN(C)Cc1ccc(Cl)c(Cl)c1`: the cytotoxicity call is “inactive”.

As to `C[C@H]1CN([C@@H](C)CO)C(=O)Cc2cc(NC(=O)Nc3ccc(C(F)(F)F)cc3)ccc2O[C@@H]1CN(C)Cc1ccc2c(c1)OCO2`, the cytotoxicity call was “inactive”.

Turning to `OC[C@@H]1CC[C@@H]2O[C@H](CCc3ccc(C#CCc4ccccc4)cc3)[C@@H](n3cc(-c4ccccc4)nn3)C[C@@H]2O1`, the cytotoxicity call is “inactive”.

Turning to `COc1ccc(-c2nc(N3CCOCC3)c3sc(CN(C)c4ncc(C(=O)NO)cn4)cc3n2)cn1`, the cytotoxicity call was “active”.

Consider `C[C@H](CO)N1C[C@H](C)[C@@H](CN(C)C(=O)Nc2ccccc2)Oc2ccc(NC(=O)CCCCCC(=O)Nc3ccccc3N)cc2C1=O`, for which the cytotoxicity call is “inactive”.

Consider `NCc1ccc(C(=O)O)cc1`, for which the cytotoxicity call is “inactive”.

On to `COc1ccc(S(=O)(=O)Nc2ccc3c(c2)C(=O)N([C@H](C)CO)C[C@H](C)[C@H](CN(C)S(=O)(=O)c2ccc(Cl)cc2)OCCCC[C@H](C)O3)cc1`, for which the cytotoxicity call is “inactive”.

Regarding `Cc1nn(C)c(Cl)c1S(=O)(=O)NC(=O)[C@@]1(C)CCN1C(=O)c1ccccc1CCc1ccccc1`, the cytotoxicity call is “inactive”.

Regarding `CC(C)(O)c1ccccc1CC[C@@H](SCC1(CC(=O)O)CC1)c1cccc(/C=C/c2ccc3ccc(Cl)cc3n2)c1`, the cytotoxicity call was “active”.

With `CC(=O)N1[C@H](CNC(=O)CN2CCOCC2)[C@@H](c2ccccc2)[C@@H]1CO`, the cytotoxicity call is “inactive”.

As to `O=C(C[C@H]1CC[C@H]2[C@@H](COC[C@@H](O)CN2Cc2cc(F)ccc2F)O1)N[C@H]1CCN(Cc2ccccc2)C1`, the cytotoxicity call was “inactive”.

As to `C[C@H]1CN([C@@H](C)CO)C(=O)Cc2cc(NC(=O)C3CC3)ccc2O[C@H]1CN(C)S(=O)(=O)c1ccc(F)cc1`, the cytotoxicity call was “inactive”.

Take `C[C@@H]1CN([C@@H](C)CO)C(=O)c2cc(NC(=O)Nc3ccccc3)ccc2O[C@H]1CN(C)Cc1ccc(C(F)(F)F)cc1`: the cytotoxicity call was “active”.

As for `O=C(CCCCn1c(=O)[nH]c2ccccc2c1=O)N1CCN(c2ncccn2)CC1`, the cytotoxicity call is “inactive”.

For the molecule `Cc1ccc(S(=O)(=O)Nc2ccc3c(c2)C(=O)N([C@@H](C)CO)C[C@H](C)[C@H](CN(C)Cc2ccc(C(F)(F)F)cc2)O3)cc1`, the cytotoxicity call was “inactive”.

As for `C[C@@H]1CN([C@@H](C)CO)C(=O)c2cc(NC(=O)Nc3ccc4c(c3)OCO4)ccc2O[C@@H]1CN(C)C(=O)Nc1cccc2ccccc12`, the cytotoxicity call was “active”.

As to `Cc1ccccc1S(=O)(=O)N(C)C[C@@H]1Oc2ccc(NC(=O)Nc3cccc(C(F)(F)F)c3)cc2CC(=O)N([C@@H](C)CO)C[C@@H]1C`, the cytotoxicity call is “active”.

For `C[C@@H]1CN([C@H](C)CO)C(=O)c2cc(NC(=O)Nc3cccc4ccccc34)ccc2O[C@@H]1CN(C)C(=O)NC1CCCCC1`, the cytotoxicity call is “inactive”.

`COc1ccc(CN(C)C[C@H]2Oc3ccc(NC(=O)Nc4cccc5ccccc45)cc3CC(=O)N([C@@H](C)CO)C[C@H]2C)cc1`: the cytotoxicity call was “inactive”.

Consider `CCCCCCCCCCCCCCCC(=O)OC[C@H](NC(=O)C(Cl)Cl)[C@H](O)c1ccc([N+](=O)[O-])cc1`, for which the cytotoxicity call was “inactive”.

With `C[C@H](CO)N1C[C@H](C)[C@H](CN(C)Cc2ccc(Oc3ccccc3)cc2)Oc2c(NC(=O)Nc3ccc(C(F)(F)F)cc3)cccc2C1=O`, the cytotoxicity call was “active”.

`COc1ccccc1-c1ccc2c(c1)O[C@@H](CN(C)S(=O)(=O)c1ccccc1)[C@H](C)CN([C@@H](C)CO)S2(=O)=O`: the cytotoxicity call is “inactive”.

Turning to `O=C(Nc1cc(Cl)ccc1Cl)c1cc(Cl)ccc1NS(=O)(=O)c1ccc(Cl)c([N+](=O)[O-])c1`, the cytotoxicity call is “inactive”.

Turning to `CC(C)C(=O)Nc1ccc([N+](=O)[O-])c(C(F)(F)F)c1`, the cytotoxicity call is “inactive”.

Regarding `CC1C=CC=CC=CC=CC=CC=CC=CC(OC2OC(C)C(O)C(N)C2O)CC(O)C(C(=O)O)C(O)CC(=O)CC(O)CC(O)CC(O)CC(=O)CCCC(=O)CC(=O)OC1C(C)CC(C)C(O)CC(=O)c1ccc(N)cc1` (stereo unspecified), the cytotoxicity call was “active”.

As to `C[C@H]1CN([C@@H](C)CO)C(=O)c2cc(NS(=O)(=O)c3ccccc3)ccc2O[C@@H]1CN(C)S(=O)(=O)c1ccc(F)cc1`, the cytotoxicity call was “inactive”.

For `Cc1noc(C)c1S(=O)(=O)N(C)C[C@@H]1Oc2ccc(NC(=O)CCC(F)(F)F)cc2CC(=O)N([C@@H](C)CO)C[C@H]1C`, the cytotoxicity call is “inactive”.

Turning to `C[C@@H]1CN([C@@H](C)CO)C(=O)c2cccc(NS(C)(=O)=O)c2O[C@@H]1CN(C)S(=O)(=O)c1cn(C)cn1`, the cytotoxicity call is “inactive”.

As for `C[C@H]1CN([C@@H](C)CO)C(=O)Cc2cc(NC(=O)Cn3cnnn3)ccc2O[C@@H]1CN(C)S(=O)(=O)c1ccc(Cl)cc1`, the cytotoxicity call was “inactive”.

As for `O=C(C[C@H]1C=C[C@@H](NS(=O)(=O)c2ccc(F)cc2)[C@@H](CO)O1)N1CCC(Cc2ccccc2)CC1`, the cytotoxicity call was “inactive”.

In the case of `C[C@@H]1CN([C@@H](C)CO)C(=O)c2cccc(NC(=O)c3ccncc3)c2O[C@H]1CN(C)Cc1ccc(-c2ccccc2)cc1`, the cytotoxicity call was “inactive”.

For the molecule `C[C@@H]1CN([C@H](C)CO)C(=O)Cc2cc(NC(=O)Cc3cn(C)c4ccccc34)ccc2O[C@H]1CN(C)Cc1ccc(C(F)(F)F)cc1`, the cytotoxicity call is “inactive”.

As to `C[C@@H](Oc1cc(-n2cnc3ccc(CN4CCN(C)CC4)cc32)sc1C(N)=O)c1ccccc1C(F)(F)F`, the cytotoxicity call is “active”.

As to `COc1cc(C2c3cc4c(cc3C(OC3OC5COC(C)OC5C(O)C3O)C3COC(=O)C23)OCO4)cc(OC)c1O` (stereo unspecified), the cytotoxicity call was “inactive”.

On to `C[C@@H]1CN([C@H](C)CO)C(=O)Cc2cc(NC(=O)CCC(F)(F)F)ccc2O[C@H]1CN(C)Cc1ccc(-c2ccccc2)cc1`, for which the cytotoxicity call was “inactive”.

For the molecule `N=C(C[n+]1ccccc1)NO`, the cytotoxicity call was “inactive”.

With `O=C(O)[C@H]1CCCNC1`, the cytotoxicity call is “inactive”.

In the case of `C[C@H](CO)N1C[C@H](C)[C@H](CN(C)C(=O)Nc2ccc(C(F)(F)F)cc2)OCCCC[C@H](C)Oc2ccc(NC(=O)c3ccccc3)cc2C1=O`, the cytotoxicity call was “inactive”.

For the molecule `CC(C)(C)CC(C)(C)c1ccc(O)c(Cc2ccc(Cl)cc2Cl)c1`, the cytotoxicity call was “active”.

`C[C@@H]1CCCCO[C@H](CN(C)C(=O)Cc2ccccc2)[C@H](C)CN([C@@H](C)CO)C(=O)c2cc(NC(=O)Nc3ccc(C(F)(F)F)cc3)ccc2O1`: the cytotoxicity call is “active”.

Take `C[C@@H]1CN([C@@H](C)CO)C(=O)Cc2cc(NC(=O)CCC(F)(F)F)ccc2O[C@H]1CN(C)Cc1ccc(-c2ccccc2)cc1`: the cytotoxicity call is “active”.

Take `CO[C@@H]1CN(C)C(=O)c2cc(NC(=O)Nc3ccccc3F)ccc2OC[C@@H](C)N(CCC(F)(F)F)C[C@H]1C`: the cytotoxicity call was “inactive”.

For `Cc1noc(C)c1S(=O)(=O)N(C)C[C@H]1Oc2ccc(NC(=O)Cc3cn(C)c4ccccc34)cc2CC(=O)N([C@H](C)CO)C[C@H]1C`, the cytotoxicity call is “inactive”.

In the case of `COc1ccc(S(=O)(=O)Nc2ccc3c(c2)CC(=O)N([C@H](C)CO)C[C@@H](C)[C@H](CN(C)Cc2ccc(Cl)c(Cl)c2)O3)cc1`, the cytotoxicity call was “inactive”.

Turning to `C[C@H]1CN([C@@H](C)CO)C(=O)c2cccc(NC(=O)CCCCCC(=O)Nc3ccccc3N)c2O[C@@H]1CN(C)Cc1ccc(-c2ccccc2)cc1`, the cytotoxicity call is “active”.

For `C[C@H](CO)N1C[C@H](C)[C@@H](CN(C)Cc2ccncc2)Oc2c(NC(=O)C3CCOCC3)cccc2C1=O`, the cytotoxicity call was “inactive”.

`Cn1cnc(S(=O)(=O)N2C[C@@H](O)COC[C@H]3O[C@H](CC(=O)N4CCN(c5ccccc5)CC4)CC[C@@H]32)c1`: the cytotoxicity call was “inactive”.

As to `C[C@@H]1CCCCO[C@@H](CN(C)Cc2ccc(Cl)c(Cl)c2)[C@@H](C)CN([C@@H](C)CO)C(=O)c2cc(NC(=O)Nc3ccc(F)cc3)ccc2O1`, the cytotoxicity call is “inactive”.

In the case of `COc1cccc(CNC(=O)C[C@H]2C=C[C@H](NC(=O)C3CCOCC3)[C@H](CO)O2)c1`, the cytotoxicity call is “inactive”.

For the molecule `C[C@H](CO)N1C[C@H](C)[C@H](CN(C)Cc2ccc(-c3ccccc3)cc2)Oc2c(NC(=O)Nc3ccc(F)cc3)cccc2C1=O`, the cytotoxicity call was “inactive”.

On to `Cc1noc(C)c1S(=O)(=O)N(C)C[C@@H]1Oc2ccc(NS(=O)(=O)c3cccs3)cc2CC(=O)N([C@H](C)CO)C[C@H]1C`, for which the cytotoxicity call was “inactive”.

As for `COc1ccc2c3c(n(c2c1)C)[C@H](CO)N(C[C@]13CCN(CC1)C(=O)CN1CCOCC1)C(=O)Nc1ccc(cc1)F`, the cytotoxicity call is “inactive”.

With `C[C@@H]1CN([C@@H](C)CO)C(=O)c2cccc(NC(=O)Nc3ccc(C(F)(F)F)cc3)c2O[C@H]1CN(C)Cc1ccc(C(F)(F)F)cc1`, the cytotoxicity call is “inactive”.

Consider `COc1ccc(NC(=O)Nc2ccc3c(c2)C(=O)N([C@@H](C)CO)C[C@@H](C)[C@@H](CN(C)Cc2ccc(-c4ccccc4)cc2)O3)cc1`, for which the cytotoxicity call is “inactive”.
